Compounds with a hit are over-represented: about 5.7% of the library has one in this group of screens.
hcDAF12 agonist: H. contortus DAF-12 nuclear receptor activators, primary screen, cell-based, luminescence, HEK293, lit1-tk-luc reporter; hit rate 1.4% among 370,000; AID 652067, 2013; HEK293 hcDAF-12 lit1-tk-luc reporter; 0% DMSO, 100% Δ7-dafachronic acid; activation, % at 6.8 µM;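 active = activation above the mean of all tested compounds plus 3 SD, cut at about 5.5% in these data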;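 also: 100% = response to 3 µM Δ7-dafachronic acid high control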
DAX1 inh-1: DAX1 (NR0B1) inhibitors on StAR promoter, primary screen, cell-based, luminescence, SF-1 (NR5A1), full-length DAX-1; HEK293T StAR-luciferase reporter, SF-1/DAX-1 repression relief; inhibition, % at 6.8 µM; hit rate 1.1% among 370,000;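 active = inhibition above the mean over all tested compounds plus 3 SD, cut at about 3.6% in these data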;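 also: 0% = DAX-1 cells with DMSO and 100% = cells lacking DAX-1 with DMSO; higher inhibition means more luminescence from relief of DAX-1 repression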
hgDAF-12 ag: H. glycines DAF-12 receptor agonists, primary screen, cell-based, luminescence, HEK293, GAL4 fusion, UAS-luciferase. HEK293 GAL4-hgDAF12 UAS-luciferase reporter, agonist luminescence; normalized to butyrate control. hit rate 1.8% among 370,000. Nuclear hormone receptor DAF-12 (Heterodera glycines), GAL4 fusion. activation, % at 6.8 µM;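 active = activation above a cutoff set at the mean of all screened compounds plus 3 SD, cut at about 10% in these data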;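 also: 0% = DMSO wells and 100% = sodium butyrate wells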
DAX1 inh-2: DAX1 (NR0B1) inhibitors, primary screen, cell-based, HEK293, Gal4-DAX1, luciferase luminescence; Nuclear receptor subfamily 0 group B member 1 (Homo sapiens), P51843; HEK293 Gal4-DAX1 luciferase reporter; inhibition, % at 6.75 µM; hit rate 0.99% among 340,000;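 active = inhibition above the mean over all tested compounds plus 3 SD, cut at about 4.2% in these data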;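 also: 0% = DAX1-transfected cells with DMSO and 100% = empty-vector control cells with DMSO; inhibition shows as a rise in luminescence from relieved DAX1 repression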
Target sequence (P51843 207-470 limits assumed): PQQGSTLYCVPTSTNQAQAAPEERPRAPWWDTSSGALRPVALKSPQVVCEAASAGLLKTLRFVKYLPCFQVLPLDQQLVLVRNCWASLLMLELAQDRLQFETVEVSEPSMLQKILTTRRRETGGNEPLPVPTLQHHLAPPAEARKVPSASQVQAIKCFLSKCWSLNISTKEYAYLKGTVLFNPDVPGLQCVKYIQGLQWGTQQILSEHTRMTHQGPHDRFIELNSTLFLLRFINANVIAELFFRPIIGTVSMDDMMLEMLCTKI
AHR act: AHR activators, primary screen, cell-based, luminescence, luciferase reporter, human; Aryl hydrocarbon receptor (Homo sapiens), P35869; AHR-responsive luciferase reporter cells; activation, % at 5 µM; hit rate 2.5% among 320,000; in the data active = activation above about 47%;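 also: 0% = vehicle wells and 100% = reference agonist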
ssDAF-12 act: S. stercoralis DAF-12 nuclear receptor activators, primary screen, cell-based, luminescence, HEK293, GRIP1 co-expression, lit1-tk-luc | Nuclear hormone receptor DAF-12 (Strongyloides stercoralis) | hit rate 1% among 370,000 | HEK293 ssDAF-12/GRIP1 lit1-tk-luc reporter; % of 3 µM dafachronic acid response | activation, % at 6.8 µM;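 active = activation above the mean over all tested compounds plus 3 SD, cut at about 0.9% in these data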;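 also: 0% = DMSO-only wells and 100% = 3 µM delta7-dafachronic acid wells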
DAX1 conf: DAX1 (NR0B1) inhibitors relieving SF-1 repression, confirmation, cell-based, luminescence, HEK293T, full-length DAX-1, SF-1 activated StAR promoter; hit rate 87% among 2,400; inhibition, % at 6.8 µM; AID 652134, 2013; HEK293T StAR-promoter luciferase reporter, SF-1/DAX-1 repression; shares compounds with DAX1 inh-1;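 active = inhibition above the average of every tested compound plus 3 SD, cut at about 3.8% in these data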;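 also: 0% = DAX-1 cells with DMSO and 100% = no DAX-1 control cells with DMSO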
SF1 AF2mut Luc: StAR reporter signal changes without DAX1, counter-screen for DAX1 inhibitor project, cell-based, luminescence, AF-2 mutant SF-1, transactivation. shares compounds with DAX1 inh-1. HEK293 StAR-luciferase, SF-1 AF2 mutant. inhibition, % at 6.8 µM. hit rate 78% among 2,400. AID 652136, 2013;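 active = inhibition above the mean of all tested compounds plus 3 SD, cut at about 3% in these data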;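 also: 0% = DAX-1 transfected cells with DMSO and 100% = cells without DAX-1 with DMSO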
Numbers without * were called inactive; · = no result given.

SMILES | hcDAF12 agonist | DAX1 inh-1 | hgDAF-12 ag | DAX1 inh-2 | AHR act | ssDAF-12 act | DAX1 conf | SF1 AF2mut Luc
O=C(NC(=S)Nc1ccc2nc[nH]c2c1)c1ccccc1 | 0 | 6.5* | 6 | 1 | 3 | 0 | 5.9* | 3.1*
NS(=O)(=O)c1ccc(CCNC(=O)NC23CC4CC(CC(C4)C2)C3)cc1 | -1 | 0 | -2 | -1 | 2 | -1 | · | ·
Cc1cn2nc(N)c3ccccc3c2n1 | 3 | -1 | 1 | -1 | 18 | -1 | · | ·
COc1ccc(C(=O)NNC(=O)C(NC(=O)c2ccccc2NC(=O)c2ccco2)C(C)C)cc1 (configuration not stated) | 0 | 0 | -1 | 2 | 3 | 0 | · | ·
Cc1ccc(NC(=S)NNC(C)(C)C)cc1 | 0 | -1 | 1 | 0 | 6 | -1 | · | ·
CCOc1ccc(Nc2nc(Cl)nc(NCCO)n2)cc1 | -1 | 0 | 4 | -2 | 36 | -2 | · | ·
CCCCC(=O)N1CCN(c2nc3ccc(F)cc3s2)CC1 | 2 | 5.2* | 5 | 0 | 0 | -1 | 3 | 3.8*
O=C(NC(=S)Nc1ccc2ncccc2c1)c1ccccc1 | 3 | 4.8* | 12* | 1 | 19 | -1 | 7.7* | 5.8*
CCN(c1ccc(OCC(=O)OCC(=O)c2c(N)n(C)c(=O)n(C)c2=O)cc1)S(=O)(=O)c1ccccc1 | -1 | 5.2* | -1 | 0 | 1 | -1 | 2 | 2
C=CCn1c(-c2ccc(OC)c(OC)c2)n[nH]c1=S | -2 | 0 | 1 | -1 | 0 | -1 | · | ·
Cc1ccc2nc(N(CCCN(C)C)C(=O)c3ccc4ncsc4c3)sc2c1 | 3 | 6.4* | 7 | 0 | -3 | -1 | 11* | 7.8*
CCOn1c(=O)c(-c2cccc3ccccc23)[n+]([O-])c2ccccc21 | 3 | 0 | -2 | -1 | 9 | -1 | · | ·
Cc1c(NC(=S)NC(=O)c2cc3ccccc3o2)cccc1C(=O)O | 3 | 6.8* | 4 | 2 | 8 | 0 | 6.6* | 5.8*
CCOC(=O)c1csc(NC(=O)C2=COCCO2)n1 | 2 | 7.0* | 7 | 3 | 5 | 0 | 9.0* | 7.1*
COCC1CCN(C(=O)c2ccc3oc(CCCc4ccccc4)nc3c2)C1 (configuration not stated) | 0 | 3 | 6 | 2 | 4 | 0 | · | ·
Cc1ccc2oc(C(=O)Nc3nnc(CC(C)C)s3)c(C)c2c1 | -2 | 0 | 0 | 0 | -4 | -1 | · | ·
O=C(O)c1cccc(NC(=S)NC(=O)c2ccc3ccccc3c2)c1 | -1 | 11* | 3 | -3 | -6 | -1 | 8.0* | 4.4*
CC(C)c1ccc(NC(=O)CN2C(=O)NC3(CCCCCCC3)C2=O)cc1 | -1 | -2 | -4 | -1 | 1 | -1 | · | ·
Nc1c(C(=O)C2CC2)sc2nc3c(cc12)CCC3 | 4 | 4.7* | 11* | 3 | 12 | 0 | 9.8* | 10.0*
CCOC(=O)c1csc(NC(=O)c2cccs2)n1 | 4 | 8.7* | 10 | 1 | 1 | 0 | 10* | 6.7*
CCN(CC)C(=O)CSc1nc(N)c(C(=O)Nc2ccc(OC)cc2)s1 | -4 | 0 | 0 | 0 | -4 | -1 | · | ·
COc1ccc(C(=O)N2CCN(S(=O)(=O)c3ccc4c(c3)OCCO4)CC2)cc1 | -2 | -1 | -3 | 1 | · | -1 | · | ·
COc1cccc(/C=C/C(=O)NNC(=O)c2ccco2)c1OC | 4 | 4.9* | 10 | 1 | 7 | 0 | 9.1* | 6.5*
O=C(Nc1ccc(Cl)cc1)OC[C@@H]1CSCCS(=O)(=O)N1 | 0 | 5.0* | 1 | · | · | 0 | 2 | 0
COc1ccccc1/C=C/C(=O)N1CCOCC1 | 0 | 0 | -3 | 0 | 30 | -1 | · | ·
SMILES | hcDAF12 agonist | DAX1 inh-1 | hgDAF-12 ag | DAX1 inh-2 | AHR act | ssDAF-12 act | DAX1 conf | SF1 AF2mut Luc
CC(C)(C)c1csc(NC(=O)C2=COCCO2)n1 | 1 | 6.6* | 12* | 2 | 15 | 0 | 8.2* | 5.3*
CCOc1cccc2cc(-c3csc(NC(=O)CCC(=O)NCCN4CCCCC4C)n3)c(=O)oc12 (configuration not stated) | 5 | 6.5* | 23* | 3 | 28 | 1 | 14* | 7.0*
CC(=O)Nc1cccc(NC(=O)CSc2ncc(C(=O)Nc3ccccc3)c(=O)n2C)c1 | 3 | 1 | 4 | -2 | 16 | 1 | · | ·
C/C(=N\NC(=O)c1ccco1)c1ccc(NC(=O)c2cccs2)cc1 | 2 | 4.7* | 11* | 1 | 8 | 0 | -1 | -1
O=C(CNC(=O)c1ccc2c(c1)OCO2)Nc1ncccc1O | 2 | 5.3* | 7 | 1 | 4 | 0 | 6.1* | 3.7*
Cc1ccc(-c2nc3ccc(Br)cn3c2Cc2ccsc2)cc1 | 5 | 4.7* | 21* | · | · | 1.1* | 8.6* | 5.8*
O=C(NCCc1ccc(F)cc1)NC12CC3CC(CC(C3)C1)C2 | 5 | 8.3* | 9 | 1 | 15 | 0 | 10* | 7.6*
COc1ccc(OC)c(-c2csc(NC(=O)COC(=O)C3CCC3)n2)c1 | -2 | 0 | -1 | 0 | -2 | -1 | · | ·
O=C(CCn1nnc2ccccc21)N1CCN(c2ccccc2)CC1 | -1 | 0 | 5 | 0 | 14 | -1 | · | ·
Cc1ccc(-c2csc(NC(=O)C3=COCCO3)n2)cc1 | 2 | 1 | 10 | 1 | 17 | -1 | · | ·

From PubChem BioAssay
